Laboratory results taken from PubChem BioAssay (NCI).
This is part of a sample that, as a whole, favours compounds with a hit. Of some 83,000 tested, about 20% had one in any assay.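 Interpretation: 100, growth as untreated; towards 0, rising growth inhibition; 0, no net growth; 0 to -100, cell death. Compounds scoring below 10 were considered active.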 Values without a mark were called inactive. The source made the active and inactive calls.

Each molecule was assayed on MDA-MB-468 breast (assay: NCI-60 one-dose screen, 48 h (100 = growth as untreated, 0 = no growth, -100 = all killed)). Settings: 10 µM unless noted.

SMILES	growth
Clc1ccc(Cc2nc3ccccc3s2)cc1	104%
NS(=O)(=O)c1cccc(Nc2nc(SCC(=O)c3ccc([N+](=O)[O-])cc3)nc3ccccc23)c1	0.252% (active)
CCCN(CCSSCCNc1nc(N(C)O)nc(N(C)O)n1)c1nc(N(C)O)nc(N(C)O)n1	15.8%
N#CCCCCCn1c2ccccc2c2c3[nH]c(=O)[nH]c(=O)c3c3c4ccccc4n(CCCCCC#N)c3c21	69.7%
CCn1cc(C(=O)O)c(=O)c2cc(F)c(N3CCN(S(=O)(=O)c4ccc(OC)c(OC)c4)CC3)cc21	100%
Cc1cc(O)c2c(c1)C1OC(=O)CCCCCN1C1=C2C(=O)c2cccc(OC3CC(O)C(O)C(C)O3)c2C1=O (centres undefined)	58.3%
Cn1c2c(c3ccc(-c4ccn[nH]4)cc3c1=O)C(=O)c1ccccc1-2	46.2%
COc1cc(C)ccc1Oc1nc(Nc2ccc(N3CCOCC3)cc2)ncc1NC(=O)Nc1cc(C(F)(F)F)cc(C(F)(F)F)c1	72.8%
CCN(CC)CCOC(=O)c1ccc(N=Nc2ccc(O)c(OC)c2)cc1	94%
Cn1cc(-c2csc(-c3cccc(F)c3)n2)c2cccnc21	-49.6% [100 µM] (active)
CC(=O)Cc1cc(-c2cc(CC(C)=O)[nH]n2)n[nH]1	103%
O=C(CSc1nnc(-c2ccc(Cl)cc2)n1-c1ccccc1)Nc1ccc(Br)cc1	59.1%
O=C(CCl)N(C1CCCCC1)C1CCCCC1	91.5%
Cc1cc2nc(C)c(C)nc2cc1C	112%
